Source: the supplement of paper PMC7366291
Counter-ions that a name gives are not always drawn. ± gives the standard deviation or the standard deviation of the averaged measurements.

Tests used:
Conditions in all cases: 25 µM; exposure: 24-48 hpf
[1] = tested on: Danio rerio Tg(wt1b:EGFP) embryo, pronephros; assay: glomerular separation, fold change vs DMSO control; higher = glomeruli further apart (abnormal)
Outline: (§1)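 Every feature is expressed as a fold change relative to the averaged DMSO-treated embryos of the same day. The exposure ran from 24 to 48 hpf at 28.5°C, with dechorionated Tg(wt1b:EGFP) zebrafish embryos in HEPES-buffered E3 containing 0.003% PTU, 0.5% DMSO and 25 μM compound. Dorsal pronephros images taken in agarose-filled 96-well plates were reduced to maximum projections, on which 16 reference points were set by hand in Fiji for a macro to compute distances and angles. Values more than 2 SD from the feature mean were not used.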

[2] = tested on: Danio rerio Tg(wt1b:EGFP) embryo, pronephros; assay: glomerular width (mean of left and right), fold change vs DMSO control; higher = wider glomerulus
Outline: as §1

[3] = tested on: Danio rerio Tg(wt1b:EGFP) embryo, pronephros; assay: fraction of imaged embryos annotated as normal kidney; higher = less nephrotoxic; extreme values may be limits of the assay
Outline: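 Tricaine-anaesthetised Tg(wt1b:EGFP) zebrafish larvae were oriented dorsally in agarose-filled 96-well plates, and their pronephroi were recorded by widefield fluorescence at 470 nm in 10 z-slices. Before this, the dechorionated embryos had been exposed in 12-well plates to 25 μM compound in 0.5% DMSO and 5 mM HEPES-buffered E3 with 0.003% PTU, from 24 to 48 hpf at 28.5°C. Maximum projections were annotated manually for each embryo, and the read-out is the fraction per treatment classed as normal kidney.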

[4] = tested on: Danio rerio Tg(wt1b:EGFP) embryo, pronephros; assay: pronephric angle neck segment to proximal convoluted tubule (mean of left and right), fold change vs DMSO control; higher = larger pronephric angle
Outline: as §1

Row | Compound | glomerular separation [1] | glomerular width [2] | fraction of imaged embryos annotated as normal kidney [3] | pronephric angle neck segment [4]
1 | O=C1CC2(CCCC2)CC(=O)N1CCCCN1CCN(c2ncccn2)CC1 [Buspirone hydrochloride] | 0.901 ± 0.35 | 1.02 ± 0.022 | 0.75 | 1.01 ± 0.034
2 | C=C1c2cccc(O)c2C(=O)C2=C(O)[C@]3(O)C(=O)C(C(N)=O)=C(O)[C@@H](N(C)C)[C@@H]3[C@@H](O)[C@H]12 [Methacycline hydrochloride] | 0.724 ± 0.4 | 1.11 ± 0.0095 | 0.818 | 0.984 ± 0.018
3 | COc1ccccc1OCCNCC(O)COc1cccc2[nH]c3ccccc3c12 (stereo unspecified) [Carvedilol] | 1.02 ± 0.41 | 1.048 ± 0.0037 | 0.8 | 0.958 ± 0.019
4 | CN1CCN2c3ccccc3Cc3ccccc3C2C1 (stereo unspecified) [Mianserine hydrochloride] | 1.3 ± 0.59 | 0.983 ± 0.035 | 0.833 | 0.9786 ± 0.0076
5 | CN/C(=N\CCSCc1nc[nH]c1C)NC#N [Cimetidine] | 1.02 ± 0.34 | 1.051 ± 0.0067 | 0.917 | 0.926 ± 0.062
6 | CNCC[C@@H](Oc1ccccc1C)c1ccccc1 [Tomoxetine hydrochloride] | 1.04 ± 0.55 | 0.979 ± 0.023 | 0.75 | 1 ± 0.022
7 | CC(NCCC(c1ccccc1)c1ccccc1)c1ccccc1 (stereo unspecified) [Fendiline hydrochloride] | 1.17 ± 0.28 | 0.995 ± 0.018 | 0.727 | 1 ± 0.036
8 | CCC1(c2ccccc2)NC(=O)N(C)C1=O (stereo unspecified) [Mephenytoin] | 1.13 ± 0.4 | 0.9232 ± 0.0066 | 0.75 | 1.0068 ± 0.00059
9 | CC[C@H]1OC(=O)C[C@@H](O)[C@H](C)[C@@H](O[C@@H]2O[C@H](C)[C@@H](O[C@H]3C[C@@](C)(O)[C@@H](O)[C@H](C)O3)[C@H](N(C)C)[C@H]2O)[C@@H](CC=O)C[C@@H](C)C(=O)/C=C/C(C)=C/[C@@H]1CO[C@@H]1O[C@H](C)[C@@H](O)[C@@H](OC)[C@H]1OC [Tylosin] | 0.911 ± 0.28 | 0.983 ± 0.0057 | 0.833 | 1.005 ± 0.0099
